Consider six molecules from PubChem BioAssay (Tox21).

The structures appear in SMILES notation. A number with no mark means an inactive call. Records with an inconclusive call do not appear. The source made the active and inactive calls. Unless noted, calls come from the whole dose curve; as a rule, active = well fitted curve in the direction sought with a large enough effect in the repeat runs; inconclusive = weak or mixed curves; inactive = no such curve, though single readings can be large; an effect the other way counts as inactive or inconclusive.

A short description of assay [1]: qHTS assay to identify small molecule antagonists of the glucocorticoid receptor (GR) signaling pathway - cell viability counter screen (AID 720693). Note: nearly all actives have a fitted effect of over 55% in size. Note: potency is the fitted concentration of half-maximal effect. Background: qHTS replaces the single test concentration by a dilution series.
Assay [2] can be described thus: qHTS assay for identifying genotoxic compounds that show differential cytotoxicity against isogenic chicken DT40 cell lines with known DNA damage response pathways - wild type cell line (AID 743012). Note: nearly all actives have a fitted effect of over 60% in size. Note: potency is the fitted concentration of half-maximal effect. The essentials:
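Luminescent ATP viability signal (CellTiter-Glo, 30 min RT) recorded after wild type DT40 cells were incubated with compounds for 40 h at 37 C/5% CO2.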

Assay [3] is described as follows: qHTS assay for identifying genotoxic compounds that show differential cytotoxicity against isogenic chicken DT40 cell lines with known DNA damage response pathways - Rev3 mutant cell line (AID 743014). Note: nearly all actives have a fitted effect of over 55% in size. Note: potency is the fitted concentration of half-maximal effect.
Assay [4] is described as follows: qHTS assay for identifying genotoxic compounds that show differential cytotoxicity against isogenic chicken DT40 cell lines with known DNA damage response pathways - Rad54/Ku70 mutant cell line (AID 743015). Note: nearly all actives have a fitted effect of over 60% in size. Note: potency is the fitted concentration of half-maximal effect.
Assay [5] can be described thus: qHTS assay to identify small molecule antagonists of the androgen receptor (AR) signaling pathway - cell viability counter screen (AID 743033; note: nearly all actives have a fitted effect of over 45% in size; note: potency is the fitted concentration of half-maximal effect).
The target in assay [6] is Androgen receptor (Homo sapiens) (UniProt P10275). Briefly: qHTS assay to identify small molecule antagonists of the androgen receptor (AR) signaling pathway (AID 743035; active = well fitted inhibition curve with a large enough effect in the signal ratio in the repeat runs, not every such curve was filed as active; the % refers to the signal ratio; note: potency is the fitted concentration of half-maximal effect). In outline: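 Quantitative HTS of the Tox21 10K library used HEK293 AR-UAS-bla cells stimulated with R1881 alongside compound for 16 h at 37C, followed by beta-lactamase FRET detection (LiveBLAzer B/G, 2 h, RT).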

For assay [7] the target is unchanged. The assay can be described thus: qHTS assay to identify small molecule agonists of the androgen receptor (AR) signaling pathway using the MDA cell line (AID 743040; note: nearly all actives have a fitted effect of over 20% in size; note: potency is the fitted concentration of half-maximal effect). In outline:
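Luciferase read-out, ONE-Glo, 30 min RT. Cells: MDA-kb2 AR-luc, MMTV promoter with AR and GR response elements. Compound exposure 16 h, 37C, 0% CO2, after 5 h pre-incubation. qHTS agonist mode.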

Assay [8] in a line: qHTS assay to identify small molecule antagonists of the androgen receptor (AR) signaling pathway using the MDA cell line - cell viability counter screen (AID 743041; note: nearly all actives have a fitted effect of over 45% in size; note: potency is the fitted concentration of half-maximal effect). The essentials: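 Cytotoxicity counter screen: MDA-kb2 AR-luc cells, compound + R1881, 16 h, 37C, 0% CO2; CellTiter-Fluor added at 15.5 h, fluorescence read after 30 min.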
Assay [9] concerns the target Androgen receptor (Homo sapiens) (UniProt P10275). Briefly: qHTS assay to identify small molecule antagonists of the androgen receptor (AR) signaling pathway using the MDA cell line (AID 743042; note: nearly all actives have a fitted effect of over 55% in size; note: potency is the fitted concentration of half-maximal effect). The essentials: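 MDA-kb2 breast carcinoma cells carrying MMTV-luciferase (AR/GR responsive) were co-treated with compounds and the agonist R1881 for 16 h at 37C. Inhibition read as ONE-Glo luminescence; CellTiter-Fluor fluorescence measured in parallel for cytotoxicity.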

Assay [10] can be described thus: qHTS assay to identify small molecule antagonists of the thyroid receptor (TR) signaling pathway - cell viability counter screen (AID 743064). Note: nearly all actives have a fitted effect of over 50% in size. Note: potency is the fitted concentration of half-maximal effect. The essentials: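 GH3.TRE-Luc rat pituitary cells carrying a TRE-luciferase reporter were treated with compound plus 1 nM T3 (final) for 23.5 h at 37 °C. Viability was then read in the same wells by CellTiter-Fluor fluorescence after a further 30 min.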

Assay [11] in a line: qHTS assay to identify small molecule antagonists of the thyroid receptor (TR) signaling pathway (AID 743065). Note: nearly all actives have a fitted effect of over 55% in size. Note: potency is the fitted concentration of half-maximal effect. The essentials: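 GH3.TRE-Luc rat pituitary cells (two TREs driving luciferase) were dosed with compound, then stimulated with 1 nM T3 (final) for 23.5 h at 37 C. ONE-Glo luminescence was the read-out, with CellTiter-Fluor fluorescence as the cytotoxicity counter-screen.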

Assay [12] relates to thyroid hormone receptor (rat, GH3 cells). The assay can be described thus: qHTS assay to identify small molecule agonists of the thyroid receptor (TR) signaling pathway (AID 743066; calls by dose curve).
Assay [13] addresses Estrogen receptor (Homo sapiens) (UniProt P03372). The assay can be described thus: qHTS assay to identify small molecule antagonists of the estrogen receptor alpha (ER-alpha) signaling pathway (AID 743069; active = well fitted curve in the direction sought with a large enough effect in the signal ratio in the repeat runs, not every such curve was filed as active; the % refers to the signal ratio). The essentials: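 Beta-lactamase FRET fluorescence is read after 2 hr at room temperature with LiveBLAzer B/G substrate. Before that, ER-alpha-bla HEK293 cells sit 4 hr after plating, then receive compound plus 17beta-estradiol and incubate 18 hr at 37C.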

The target is the same in assay [14]. The assay can be described thus: qHTS assay to identify small molecule agonists of the estrogen receptor alpha (ER-alpha) signaling pathway (AID 743075; calls by dose curve). To be noted: HEK293 ER-alpha-UAS-bla, beta-lactamase FRET ratio, 18 h; activation: at 70.1 µM (top of the series).
Assay [15] can be described thus: qHTS assay to identify small molecule antagonists of the estrogen receptor alpha (ER-alpha) signaling pathway using the BG1 cell line (AID 743080; calls by dose curve;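 note: BG1 cells stimulated with 17beta-estradiol alongside compound; nearly all actives have a fitted effect of over 25% in size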). In outline:
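Luciferase inhibition measured with ONE-Glo after 30 min at RT in BG1Luc4E2 cells given test compounds and 17beta-estradiol for 21.5 h at 37 C; CellTiter-Fluor viability read in the same wells beforehand.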

A short description of assay [16]: qHTS assay to identify small molecule antagonists of the estrogen receptor alpha (ER-alpha) signaling pathway using the BG1 cell line - cell viability counter screen (AID 743081).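 Note: compound given together with 17beta-estradiol as the ER stimulus; nearly all actives have a fitted effect of over 45% in size.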 Note: potency is the fitted concentration of half-maximal effect.
In a further assay the target is Aromatase (Homo sapiens) (UniProt P11511). Briefly: qHTS assay to identify aromatase inhibitors (AID 743083). Note: nearly all actives have a fitted effect of over 55% in size. Note: potency is the fitted concentration of half-maximal effect.
Assay [17] is described as follows: qHTS assay to identify small molecule antagonists of the estrogen receptor alpha (ER-alpha) signaling pathway - cell viability counter screen (AID 743074; calls by dose curve;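 note: HEK293 cells carrying ER-alpha-UAS-bla reporter stimulated with 17beta-estradiol; nearly all actives have a fitted effect of over 45% in size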; note: potency is the fitted concentration of half-maximal effect).
The target of assay [18] is Estrogen receptor (Homo sapiens) (UniProt P03372). Briefly: qHTS assay to identify small molecule agonists of the estrogen receptor alpha (ER-alpha) signaling pathway using the BG1 cell line (AID 743079). Note: nearly all actives have a fitted effect of over 20% in size. The note with it: BG1Luc4E2 cells, ERE-luciferase agonist, 22 h; at 70.3 µM (top of the series).
Assay [19] has as its target Androgen receptor (Homo sapiens) (UniProt P10275). The assay can be described thus: qHTS assay to identify small molecule agonists of the androgen receptor (AR) signaling pathway (AID 743036; active = well fitted activation curve with a large enough effect in the signal ratio in the repeat runs, with a control signal flat, not every such curve was filed as active; the % refers to the signal ratio). The essentials:
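HEK293 cells stably carrying a UAS-driven beta-lactamase reporter (GeneBLAzer AR-UAS-bla-GripTite) were plated at 2,000 cells/well, rested 4 h at 37C, then exposed to compounds in DMSO for 16 h. LiveBLAzer B/G FRET substrate was added for 2 h at room temperature; fluorescence read.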
% is set by controls: 0 for no effect and ±100 for the full control effect.

Chain of Estrogen receptor (Homo sapiens) (P03372 whole entry, looked up): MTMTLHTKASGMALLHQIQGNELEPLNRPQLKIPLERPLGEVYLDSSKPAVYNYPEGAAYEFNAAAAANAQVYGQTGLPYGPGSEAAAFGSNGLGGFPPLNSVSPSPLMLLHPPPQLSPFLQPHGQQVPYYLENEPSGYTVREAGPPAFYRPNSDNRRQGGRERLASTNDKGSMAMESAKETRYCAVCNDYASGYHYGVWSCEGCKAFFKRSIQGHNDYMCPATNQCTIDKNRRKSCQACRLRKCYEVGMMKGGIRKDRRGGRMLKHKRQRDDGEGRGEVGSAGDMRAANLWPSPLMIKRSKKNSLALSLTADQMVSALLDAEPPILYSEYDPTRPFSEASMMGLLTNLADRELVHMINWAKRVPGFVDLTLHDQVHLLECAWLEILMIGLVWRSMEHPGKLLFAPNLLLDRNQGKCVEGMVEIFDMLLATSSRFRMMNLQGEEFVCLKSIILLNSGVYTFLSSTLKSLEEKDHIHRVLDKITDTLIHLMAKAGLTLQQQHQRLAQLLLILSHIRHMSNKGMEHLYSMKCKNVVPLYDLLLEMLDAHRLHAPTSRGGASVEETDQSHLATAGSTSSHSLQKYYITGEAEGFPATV
Chain of Androgen receptor (Homo sapiens) (P10275 whole entry, looked up): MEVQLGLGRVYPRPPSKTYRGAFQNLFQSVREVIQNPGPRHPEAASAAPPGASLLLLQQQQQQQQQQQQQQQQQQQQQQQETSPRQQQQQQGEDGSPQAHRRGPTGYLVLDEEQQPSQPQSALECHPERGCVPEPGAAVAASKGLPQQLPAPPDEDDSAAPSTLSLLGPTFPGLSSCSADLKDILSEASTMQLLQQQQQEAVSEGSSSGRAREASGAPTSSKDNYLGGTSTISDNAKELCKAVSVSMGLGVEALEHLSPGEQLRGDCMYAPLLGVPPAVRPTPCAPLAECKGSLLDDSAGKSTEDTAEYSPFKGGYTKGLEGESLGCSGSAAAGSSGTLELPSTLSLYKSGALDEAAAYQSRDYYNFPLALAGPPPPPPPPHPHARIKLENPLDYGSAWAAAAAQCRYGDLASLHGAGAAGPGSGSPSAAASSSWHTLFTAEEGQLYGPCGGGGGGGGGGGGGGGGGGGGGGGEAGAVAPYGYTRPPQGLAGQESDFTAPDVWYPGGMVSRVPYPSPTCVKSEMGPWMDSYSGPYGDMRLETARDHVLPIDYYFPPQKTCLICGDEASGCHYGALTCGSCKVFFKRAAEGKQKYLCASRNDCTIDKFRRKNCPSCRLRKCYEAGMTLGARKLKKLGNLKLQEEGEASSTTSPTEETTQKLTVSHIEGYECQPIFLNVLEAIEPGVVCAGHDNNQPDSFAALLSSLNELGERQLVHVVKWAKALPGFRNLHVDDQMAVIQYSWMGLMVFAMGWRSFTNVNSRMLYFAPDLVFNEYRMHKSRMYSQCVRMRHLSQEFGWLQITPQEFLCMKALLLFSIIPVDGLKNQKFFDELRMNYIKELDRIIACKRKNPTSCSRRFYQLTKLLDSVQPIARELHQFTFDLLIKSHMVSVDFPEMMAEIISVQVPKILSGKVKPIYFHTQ
Chain of Aromatase (Homo sapiens) (P11511 whole entry, looked up): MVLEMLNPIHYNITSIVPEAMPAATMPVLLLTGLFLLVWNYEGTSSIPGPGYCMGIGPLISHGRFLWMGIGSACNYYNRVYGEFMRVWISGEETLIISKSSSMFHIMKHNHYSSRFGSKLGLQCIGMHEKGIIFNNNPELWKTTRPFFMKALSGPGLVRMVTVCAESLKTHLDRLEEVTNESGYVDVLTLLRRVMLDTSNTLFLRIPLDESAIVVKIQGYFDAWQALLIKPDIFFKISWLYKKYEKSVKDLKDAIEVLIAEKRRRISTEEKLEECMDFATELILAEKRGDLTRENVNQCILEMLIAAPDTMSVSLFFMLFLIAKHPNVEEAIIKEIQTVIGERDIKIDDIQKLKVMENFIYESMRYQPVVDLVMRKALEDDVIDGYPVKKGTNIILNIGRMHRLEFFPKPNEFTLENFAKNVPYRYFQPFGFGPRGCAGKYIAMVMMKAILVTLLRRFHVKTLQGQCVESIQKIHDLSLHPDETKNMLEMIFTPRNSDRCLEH

`CS(=O)(=O)CCNCc1ccc(-c2ccc3ncnc(Nc4ccc(OCc5cccc(F)c5)c(Cl)c4)c3c2)o1`: the Potency entry in [1], in assay [2], in assay [3], in [4], in assay [5] and in assay [6] was “inactive” each time. Moreover, the Potency entry in assay [7], in [8], in assay [9], in [10], in assay [11] and in assay [12] was “inactive” throughout. Besides, the Potency result (in assay [13]; in assay [14]; in assay [15]; in assay [16]; in the assay with Aromatase (Homo sapiens)) was “inactive” in each case.
On to `Clc1ccc2nsnc2c1NC1=NCCN1`, for which the Potency result in assay [1], in assay [2], in assay [3], in assay [4], in assay [5] and in assay [6] was “inactive” throughout. For the same molecule, the Potency entry in assay [8], in assay [9], in [10], in assay [12], in assay [13] and in assay [17] was “inactive” throughout. The Potency result (in [14]; in assay [15]; in [16]; in the assay with Aromatase (Homo sapiens)) was “inactive” each time. The Potency in [7] is 26.6 µM (active). The activation in assay [18] was 1.06%.
On to `CN1CCN(CCC(=O)N2c3ccccc3Sc3ccc(C(F)(F)F)cc32)CC1`, for which the Potency entry in assay [1], in assay [5], in assay [6], in [19], in assay [7] and in assay [9] was “inactive” in each case. Also, the Potency result (in assay [13]; in [14]; in assay [15]; in the assay with Aromatase (Homo sapiens)) was “inactive” each time. Besides, the Potency is 16.8 µM (active) in [2]; 13.3 µM (active) in [3]; 21.1 µM (active) in assay [4]; 11.9 µM (active) in assay [10]; 26.6 µM (active) in [11]. Further, the activation in assay [18] is -0.0617%.
For `CCCCCCCCCCCCCCCCCC[N+](C)(C)C`, the Potency in assay [1] was 24.6 µM (active); in assay [2] it was 2.74 µM (active); in assay [3] it was 1.37 µM (active); in assay [4], 2.74 µM (active); in assay [5], 43.8 µM (active); in assay [8], 48.7 µM (active). In addition, the Potency in [9] was 24.4 µM (active); in assay [10] it was 12.2 µM (active); in assay [17], 43.8 µM (active); in the assay with Aromatase (Homo sapiens), 21.8 µM (active). In assay [7], the Potency result is “inactive”.
For the molecule `CC/C(=C(\c1ccc(O)cc1)c1ccc(OCCN(C)C)cc1)c1ccccc1`, the Potency in assay [1] is 24.6 µM (active); in assay [2] it was 2.74 µM (active); in assay [3] it was 0.434 µM (active); in assay [4], 1.09 µM (active); in assay [5], 15.5 µM (active); in [10], 5.46 µM (active). Moreover, the Potency in [17] is 39 µM (active); in assay [16], 68.7 µM (active); in the assay with Aromatase (Homo sapiens), 0.0217 µM (active). For the same molecule, the Potency entry in [7], in assay [8] and in [12] was “inactive” in each case.
On to `Fc1ccc([C@@H]2CCNC[C@H]2COc2ccc3c(c2)OCO3)cc1`, for which the Potency entry in assay [1], in assay [7], in assay [14] and in assay [15] was “inactive” throughout. Moreover, the Potency in assay [2] was 3.76 µM (active); in [3], 7.5 µM (active); in assay [4], 7.5 µM (active); in [5], 8.49 µM (active); in assay [6], 13.4 µM (active); in assay [9] it was 21.1 µM (active). Moreover, the Potency is 11.9 µM (active) in assay [10] and 10.6 µM (active) in assay [11].
